We go through 39 compounds from PubChem BioAssay (NCI).

Molecules are shown by their SMILES. Compounds without any hit were thinned out: in the full panel of roughly 83,000, 20% have a hit.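 Method: cells in 96-well plates; compound added at one concentration; 48 h incubation; percent growth measured; values under 10 scored active.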 A number with no mark means an inactive call. Activity calls are given as the source filed them.

This assay deals with MCF7 breast. The experiment in a line: NCI-60 one-dose screen, 48 h (100 = growth as untreated, 0 = no growth, -100 = all killed). To be noted: 10 µM unless noted.
For the compound `COc1cc(CN(c2ccc(C)cc2)C2OC(=O)c3ccccc32)cc(OC)c1OC` (centres undefined), the growth was 13.9%.

Take `COc1cc2c(c(OC)c1O)C(=O)C(OC)C(c1ccc(O)c(O)c1)O2` (centres undefined): the growth was 11%.

As to `ClCc1c(Cl)c(Cl)c(Cl)c(CCl)c1Cl`, the growth was -4.94% (active).

Take `Brc1ccsc1Br`: the growth was 103%.

Take `CCCCSc1ncnc2c1ncn2C1CCCCO1` (centres undefined): the growth was 91.5%.

On to `Clc1ccc(-c2cnc3c(-c4ccnc(N5CCNCC5)c4)cnn3c2)cc1`, for which the growth was -63.4% (active).

In the case of `O=C1Nc2ccccc2/C1=C\c1nc(C2CCN(S(=O)(=O)c3ccc(F)cc3)CC2)n2ccccc12`, the growth is 48.7%.

As to `COc1cc(/C=C/c2cc(/C=C/c3ccc(O)c(OC)c3)n(C(=O)Nc3ccc(F)c(Cl)c3)n2)ccc1O`, the growth was 2.06% (active).

Regarding `O=C(Nc1cccc(-n2ccc3c(NC(=O)c4ccccc4)nccc32)c1)c1ccc(N2CCOCC2)c(C(F)(F)F)c1`, the growth was 14%.

`CCOC(=O)c1cc(N)nc2ccccc12`: the growth was 107%.

As for `CCOC(=O)Cc1cc(Br)c(OCc2ccccc2)c(Br)c1`, the growth was 107%.

`CCOC(=O)C1C(=O)C=C(c2ccccc2)CC1c1sc(N(C)Cc2ccccc2)nc1Cl` (centres undefined): the growth is 79.9%.

Regarding `O=c1c2cc(Br)cc(Br)c2nc(-c2ccc(Cl)cc2)n1/N=C\c1ccccc1F`, the growth is 56.1%.

For `CCN(CC)c1cc(C)c(Cc2c(OC)ccc3ccccc23)cc1C`, the growth was 90.9%.

For `CCN(C(=O)CCl)C(C)(C)C(SSSC(c1ccc(Cl)cc1)C(C)(C)N(CC)C(=O)CCl)c1ccc(Cl)cc1` (centres undefined), the growth was 57.1%.

In the case of `O=C(Nc1ccc(Br)cc1)c1ccc(Cl)c(Cl)c1`, the growth was 20.1%.

`COc1ccc2nc(C)cc(Sc3nc4ccccc4s3)c2c1`: the growth was 15.9%.

Turning to `C[C@@H]1N=C(c2ccc3ccccc3c2)Nc2nc3ccccn3c2C1=O`, the growth is 25.2%.

For `CC(C)[C@@H]1C=C2CC[C@H]3[C@](C)(CN)CCC[C@]3(C)[C@H]2CC1`, the growth is -44.3% (active).

Consider `O=C(Nc1ccc(-n2ccc3c(NC(=O)c4ccccc4)nccc32)cc1)c1ccc(N2CCOCC2)c(C(F)(F)F)c1`, for which the growth was 23.2%.

Consider `COc1ccc(CNc2c3ccccc3nc3ccccc23)cc1F`, for which the growth was 2.34% (active).

As to `Cc1cc(O)ccc1Sc1ccccc1[N+](=O)[O-]`, the growth is 118%.

For `O=C(C(=O)N1CCCC1)c1cn(CCCn2cc(C(=O)C(=O)N3CCCC3)c3cc(Br)ccc32)c2ccc(Br)cc12`, the growth is 61.6%.

For `COc1cc(/C=N/NC(=O)Cn2c(-c3ccc(C)o3)nc3ccccc32)ccc1OCc1ccccc1`, the growth was 76.2%.

Turning to `CCOCCNc1ccc(S(=O)(=O)c2ccc(N)cc2)cc1N`, the growth is 113%.

Regarding `CC(C)(C)c1ccc(OC(=O)Nc2ccccc2)cc1`, the growth was 110%.

On to `CCOC(=O)c1cc(C(=O)OCC)c(C)nc1C`, for which the growth is 90.9%.

On to `Cc1ccc(OC2=C(C#N)C(=N)N3C(=NN2)Sc2c(C)ccc(C)c23)cc1`, for which the growth is 91%.

For the compound `COc1cccc(NC(=O)OC(C)C)c1`, the growth was 102%.

As for `CCCCCCCCCCCC1=NC(C)(C)CN1C(C)C`, the growth is 27.8%.

Turning to `O=C(Nc1ccccc1)c1cc2ccccc2s1`, the growth is 46.8%.

Turning to `CC(C)(C)[Si](C)(C)OC1[C@@H](CNC(N)=O)O[C@@H](n2cnc3c(NC(=O)Nc4ccccc4)ncnc32)[C@H]1O[Si](C)(C)C(C)(C)C` (some centres undefined), the growth is 17.9%.

For the compound `O/N=C/c1ccncc1`, the growth was 97.3%.

With `COc1ccc2nc3ccccc3c(NCc3ccc(C)cc3)c2c1`, the growth is 3.43% (active).

For the compound `C=C(C)[C@@H]1CC[C@]2(C(=O)NC(COC(=O)C(Cl)Cl)(COC(=O)C(Cl)Cl)COC(=O)C(Cl)Cl)CC[C@]3(C)[C@H](CC[C@@H]4[C@@]5(C)CC[C@H](OC(C)=O)C(C)(C)[C@@H]5CC[C@]43C)[C@@H]12`, the growth was 21.4%.

In the case of `C#Cc1cccc(Nc2nc3cc([N+](=O)[O-])ccc3nc2Nc2ccc(O)cc2)c1`, the growth is 2.84% (active).

For the compound `N#CCCn1cnc2c(N)ncnc21`, the growth was 97.1%.

`O=C(CCl)N1c2ccccc2Oc2ccc3ccccc3c21`: the growth was 10.4%.

`CC(C)c1ccc(-c2cnc3nonc3n2)cc1`: the growth was 11.5%.
